Assay results as given in PubChem BioAssay (EPA / NIEHS).
Records with an inconclusive call do not appear. The source made the active and inactive calls. How the source made its calls: active means hit-call score of the fitted dose curve at least 0.9, where 1 is the maximum; inconclusive means response in the unintended direction; inactive means score below 0.9.

Molecular target: Androgen receptor (Homo sapiens) (UniProt P10275)
Assay: ATG_AR_TRANS: Attagene TRANS-FACTORIAL HepG2 Assay for human Androgen Receptor (AR) (AID 2282973)
Settings: HepG2 Attagene TRANS-FACTORIAL AR reporter transcription
How it was run: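 Transfected HepG2, 24 h treatment, chimeric NR-Gal4 driving GAL4-UAS reporters. mRNA induction by RT-PCR/capillary electrophoresis fluorescence; DMSO as negative control and baseline.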

Sequence of Androgen receptor (Homo sapiens) (P10275 whole entry, looked up): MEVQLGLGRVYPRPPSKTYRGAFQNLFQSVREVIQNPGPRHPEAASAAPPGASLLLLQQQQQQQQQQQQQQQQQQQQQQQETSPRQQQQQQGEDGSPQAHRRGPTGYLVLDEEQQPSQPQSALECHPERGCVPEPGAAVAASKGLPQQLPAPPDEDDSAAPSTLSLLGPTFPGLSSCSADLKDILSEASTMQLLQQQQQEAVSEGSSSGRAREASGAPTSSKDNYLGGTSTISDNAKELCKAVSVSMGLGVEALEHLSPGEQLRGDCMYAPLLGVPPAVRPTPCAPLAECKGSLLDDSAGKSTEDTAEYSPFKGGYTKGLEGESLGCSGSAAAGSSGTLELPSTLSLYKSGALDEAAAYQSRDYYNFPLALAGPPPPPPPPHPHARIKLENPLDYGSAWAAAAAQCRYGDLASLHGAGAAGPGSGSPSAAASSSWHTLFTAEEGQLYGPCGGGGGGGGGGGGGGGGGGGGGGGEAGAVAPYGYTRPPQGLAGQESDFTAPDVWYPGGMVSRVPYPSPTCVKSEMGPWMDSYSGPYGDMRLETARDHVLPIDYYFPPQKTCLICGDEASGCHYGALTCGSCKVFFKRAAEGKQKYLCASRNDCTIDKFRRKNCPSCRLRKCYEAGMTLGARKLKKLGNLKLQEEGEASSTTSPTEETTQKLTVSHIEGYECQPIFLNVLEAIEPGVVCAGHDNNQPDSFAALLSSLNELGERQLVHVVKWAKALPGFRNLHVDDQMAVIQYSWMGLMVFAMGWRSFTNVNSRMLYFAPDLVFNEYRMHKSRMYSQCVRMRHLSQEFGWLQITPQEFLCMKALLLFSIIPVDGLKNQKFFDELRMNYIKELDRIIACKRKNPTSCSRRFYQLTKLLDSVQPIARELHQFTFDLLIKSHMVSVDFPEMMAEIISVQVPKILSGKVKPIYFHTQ

outcome, inactive:
O=C(C=Cc1ccccc1)OCC=Cc1ccccc1, CC(C)(C)NC(N)=O, Nc1cc([N+](=O)[O-])ccc1O, c1ccc(Sc2ccccc2)cc1, NCC1CCCC(CN)C1 (stereo unspecified), C[C@H]1O[C@@H](O[C@H]2[C@@H](O)C[C@H](O[C@H]3[C@@H](O)C[C@H](O[C@H]4CC[C@@]5(C)[C@H](CC[C@@H]6[C@@H]5C[C@@H](O)[C@]5(C)[C@@H](C7=CC(=O)OC7)CC[C@]65O)C4)O[C@@H]3C)O[C@@H]2C)C[C@H](O)[C@@H]1O, C[N+](C)(CCCNS(=O)(=O)CCC(F)(F)C(F)(F)C(F)(F)C(F)(F)C(F)(F)C(F)(F)F)CC(=O)[O-], CCCCCCCCCC[N+](C)(C)[O-], C=C(C)[C@@H]1CC=C(C)C(=O)C1, CC(C=O)Cc1ccc(C(C)(C)C)cc1 (stereo unspecified), COCCOCCC[Si](C)(O[Si](C)(C)C)O[Si](C)(C)C, NCC(F)(F)C(F)(F)C(F)(F)C(F)(F)C(F)(F)C(F)(F)C(F)(F)F, Cc1ccc(N(C)C)cc1, C=CCc1cc(S(=O)(=O)c2ccc(O)c(CC=C)c2)ccc1O, O=C(NO)c1ccccc1, NNC(=O)c1cccc(C(=O)NN)c1, O=C(F)C(F)(F)C(F)(F)C(F)(F)C(F)F, CCCCCCCC(=O)OCCCCCC, COC(=O)Cc1cccc2ccccc12, CC(=O)Nc1ccc(S(N)(=O)=O)cc1, C[Si](O[Si](C)(C)C)O[Si](C)(C)C
